# Data reported in article PMC7862700, “An all-to-all approach to the identification of sequence-specific readers for epigenetic DNA modifications on cytosine”.
# Experiments:
# Experiment in all cases: DAPPL (digital affinity profiling via proximity ligation, sequencing); 10 mM Tris-HCl pH 7.5, 50 mM NaCl, 1 mM DTT, 4% glycerol, room temperature, 30 min; GST-TFs on glutathione beads, 16-mer random dsDNA library, 0.1% formaldehyde crosslink after washing; high values mean tight binding
# FLI1 = molecular target: T1, FLI1 (Homo sapiens, UniProt Q01543 1-452); settings: protein: recombinant; tags: N-terminal GST; dsDNA, one strand shown
# T1 sequence: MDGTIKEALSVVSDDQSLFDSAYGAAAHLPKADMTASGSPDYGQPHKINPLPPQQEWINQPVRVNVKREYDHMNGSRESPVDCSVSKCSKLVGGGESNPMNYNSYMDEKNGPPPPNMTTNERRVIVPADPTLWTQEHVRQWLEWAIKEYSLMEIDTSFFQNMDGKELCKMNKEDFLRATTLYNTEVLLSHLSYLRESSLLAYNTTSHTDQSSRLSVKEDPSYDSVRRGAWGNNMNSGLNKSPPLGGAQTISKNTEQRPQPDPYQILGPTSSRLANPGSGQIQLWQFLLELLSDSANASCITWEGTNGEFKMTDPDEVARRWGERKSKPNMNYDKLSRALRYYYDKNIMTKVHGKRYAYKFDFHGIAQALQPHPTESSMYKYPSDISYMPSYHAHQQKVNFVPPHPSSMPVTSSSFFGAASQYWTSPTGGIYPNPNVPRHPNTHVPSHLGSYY
# In short: (§1)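 Each value of binding signal is a hexamer's read frequency for a factor divided by the same hexamer's frequency in the tag-only sample. Barcoded, bead-captured GST fusions of human transcription factors made in yeast were pooled with that sample and incubated with 200 nmole of a random double-stranded 16-mer DNA library in Tris/NaCl/DTT/glycerol buffer at room temperature for 30 min. Washing, 0.1% formaldehyde crosslinking, proximity ligation, PCR and Illumina NextSeq500 sequencing followed.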
# ELK1 = molecular target: T2, ELK1 (Homo sapiens, UniProt P19419 1-428); settings: protein: recombinant; tags: N-terminal GST; dsDNA, one strand shown
# T2 sequence: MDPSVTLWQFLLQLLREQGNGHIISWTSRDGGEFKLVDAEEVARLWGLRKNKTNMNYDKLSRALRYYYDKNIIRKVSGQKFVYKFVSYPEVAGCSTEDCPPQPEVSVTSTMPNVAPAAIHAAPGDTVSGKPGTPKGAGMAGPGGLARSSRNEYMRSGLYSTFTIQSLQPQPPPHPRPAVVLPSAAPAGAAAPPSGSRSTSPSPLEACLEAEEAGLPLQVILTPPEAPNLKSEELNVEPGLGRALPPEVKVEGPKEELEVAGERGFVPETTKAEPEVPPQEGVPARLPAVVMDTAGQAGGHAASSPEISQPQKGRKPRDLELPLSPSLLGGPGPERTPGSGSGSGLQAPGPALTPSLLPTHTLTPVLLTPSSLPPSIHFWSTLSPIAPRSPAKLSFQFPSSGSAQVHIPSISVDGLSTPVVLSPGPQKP
# In short: as §1
# GABPA = molecular target: T3, GABPA (Homo sapiens, UniProt Q06546 1-454); settings: protein: recombinant; tags: N-terminal GST; dsDNA, one strand shown
# T3 sequence: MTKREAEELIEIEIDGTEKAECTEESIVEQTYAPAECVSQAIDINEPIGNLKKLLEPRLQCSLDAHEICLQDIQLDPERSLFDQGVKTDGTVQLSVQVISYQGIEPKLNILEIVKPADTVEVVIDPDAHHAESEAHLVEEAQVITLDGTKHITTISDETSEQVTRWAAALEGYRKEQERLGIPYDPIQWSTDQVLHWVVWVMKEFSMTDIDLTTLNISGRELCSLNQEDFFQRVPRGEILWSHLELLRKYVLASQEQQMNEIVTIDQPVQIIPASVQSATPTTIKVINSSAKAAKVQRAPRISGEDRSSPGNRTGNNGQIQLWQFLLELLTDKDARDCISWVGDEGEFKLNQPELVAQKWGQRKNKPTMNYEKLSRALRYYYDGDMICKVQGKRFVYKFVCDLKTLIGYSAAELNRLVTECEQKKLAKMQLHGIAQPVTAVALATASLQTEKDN
# In short: as §1
# ERG = molecular target: T4, ERG (Homo sapiens, UniProt P11308 1-479); settings: protein: recombinant; tags: N-terminal GST; dsDNA, one strand shown
# T4 sequence: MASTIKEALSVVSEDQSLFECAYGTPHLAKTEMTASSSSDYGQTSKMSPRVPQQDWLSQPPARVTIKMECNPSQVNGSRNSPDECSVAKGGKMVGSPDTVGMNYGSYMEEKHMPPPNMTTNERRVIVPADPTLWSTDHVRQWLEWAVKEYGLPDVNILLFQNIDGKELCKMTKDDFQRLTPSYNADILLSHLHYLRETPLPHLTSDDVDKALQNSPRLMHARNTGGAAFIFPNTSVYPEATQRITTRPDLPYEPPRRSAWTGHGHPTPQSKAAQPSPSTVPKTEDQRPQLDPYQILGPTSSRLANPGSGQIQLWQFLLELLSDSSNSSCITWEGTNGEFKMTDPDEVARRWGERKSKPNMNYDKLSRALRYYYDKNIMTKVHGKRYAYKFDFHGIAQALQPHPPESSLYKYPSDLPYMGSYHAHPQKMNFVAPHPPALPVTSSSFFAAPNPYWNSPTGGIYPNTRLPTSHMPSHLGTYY
# In short: as §1
# ELF1 = ELF1 (Homo sapiens, UniProt P32519 1-619); settings: protein: recombinant; tags: N-terminal GST; dsDNA, one strand shown
# In short: as §1
# EHF = molecular target: T5, EHF (Homo sapiens, UniProt Q9NZC4 1-300); settings: protein: recombinant; tags: N-terminal GST; dsDNA, one strand shown
# T5 sequence: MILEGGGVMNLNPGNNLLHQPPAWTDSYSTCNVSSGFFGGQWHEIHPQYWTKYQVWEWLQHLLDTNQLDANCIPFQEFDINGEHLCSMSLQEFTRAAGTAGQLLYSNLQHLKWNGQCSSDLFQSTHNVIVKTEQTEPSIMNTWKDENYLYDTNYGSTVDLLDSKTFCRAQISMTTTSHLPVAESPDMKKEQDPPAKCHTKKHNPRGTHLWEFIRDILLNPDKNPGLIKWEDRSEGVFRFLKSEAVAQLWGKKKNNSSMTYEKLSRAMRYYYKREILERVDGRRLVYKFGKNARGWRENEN
# In short: as §1
# SPI1 = SPI1 (Homo sapiens, UniProt P17947 1-270); settings: protein: recombinant; tags: N-terminal GST; dsDNA, one strand shown
# In short: as §1
# SPIB = SPIB (Homo sapiens, UniProt Q01892 1-262); settings: protein: recombinant; tags: N-terminal GST; dsDNA, one strand shown
# In short: as §1
# ELK3 = molecular target: T6, ELK3 (Homo sapiens, UniProt P41970 1-407); settings: protein: recombinant; tags: N-terminal GST; dsDNA, one strand shown
# T6 sequence: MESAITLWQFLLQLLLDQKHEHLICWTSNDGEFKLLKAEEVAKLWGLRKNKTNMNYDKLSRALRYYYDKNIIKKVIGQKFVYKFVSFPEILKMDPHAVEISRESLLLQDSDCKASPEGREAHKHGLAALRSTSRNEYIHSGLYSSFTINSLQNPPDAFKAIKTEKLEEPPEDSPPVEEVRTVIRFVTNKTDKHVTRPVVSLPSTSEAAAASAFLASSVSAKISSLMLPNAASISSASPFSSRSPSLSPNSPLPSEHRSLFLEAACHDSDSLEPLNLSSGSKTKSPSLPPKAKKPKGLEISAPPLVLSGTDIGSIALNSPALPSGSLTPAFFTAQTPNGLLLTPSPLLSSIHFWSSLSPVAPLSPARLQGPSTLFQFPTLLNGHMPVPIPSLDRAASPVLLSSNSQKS
# In short: as §1
# FEV = molecular target: T7, FEV (Homo sapiens, UniProt Q99581 1-238); settings: protein: recombinant; tags: N-terminal GST; dsDNA, one strand shown
# T7 sequence: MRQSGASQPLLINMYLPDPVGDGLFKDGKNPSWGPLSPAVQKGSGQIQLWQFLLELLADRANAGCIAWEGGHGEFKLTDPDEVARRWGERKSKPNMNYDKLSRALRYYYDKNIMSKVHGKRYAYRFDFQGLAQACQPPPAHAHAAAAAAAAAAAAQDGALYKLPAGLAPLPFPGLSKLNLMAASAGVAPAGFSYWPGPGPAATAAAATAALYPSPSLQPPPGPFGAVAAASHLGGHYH
# In short: as §1
# ETV5 = ETV5 (Homo sapiens, UniProt P41161 1-510); settings: protein: recombinant; tags: N-terminal GST; dsDNA, one strand shown
# In short: as §1
# HSF1 = HSF1 (Homo sapiens, UniProt Q00613 1-529); settings: protein: recombinant; tags: N-terminal GST; chain copies: 3; dsDNA, one strand shown
# In short: as §1
# SPIC = molecular target: T8, SPIC (Homo sapiens, UniProt Q8N5J4 1-248); settings: protein: recombinant; tags: N-terminal GST; dsDNA, one strand shown
# T8 sequence: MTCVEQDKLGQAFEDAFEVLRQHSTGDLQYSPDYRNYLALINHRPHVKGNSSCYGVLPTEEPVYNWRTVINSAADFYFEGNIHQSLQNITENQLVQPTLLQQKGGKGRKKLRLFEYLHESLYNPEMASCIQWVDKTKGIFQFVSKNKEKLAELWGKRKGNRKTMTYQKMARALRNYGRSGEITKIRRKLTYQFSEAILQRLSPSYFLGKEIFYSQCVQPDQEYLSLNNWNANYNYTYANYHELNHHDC
# In short: as §1
# ELF4 = ELF4 (Homo sapiens, UniProt Q99607 1-663); settings: protein: recombinant; tags: N-terminal GST; dsDNA, one strand shown
# In short: as §1
# ELK4 = molecular target: T9, ELK4 (Homo sapiens, UniProt P28324-2 1-405); settings: protein: recombinant; tags: N-terminal GST; dsDNA, one strand shown
# T9 sequence: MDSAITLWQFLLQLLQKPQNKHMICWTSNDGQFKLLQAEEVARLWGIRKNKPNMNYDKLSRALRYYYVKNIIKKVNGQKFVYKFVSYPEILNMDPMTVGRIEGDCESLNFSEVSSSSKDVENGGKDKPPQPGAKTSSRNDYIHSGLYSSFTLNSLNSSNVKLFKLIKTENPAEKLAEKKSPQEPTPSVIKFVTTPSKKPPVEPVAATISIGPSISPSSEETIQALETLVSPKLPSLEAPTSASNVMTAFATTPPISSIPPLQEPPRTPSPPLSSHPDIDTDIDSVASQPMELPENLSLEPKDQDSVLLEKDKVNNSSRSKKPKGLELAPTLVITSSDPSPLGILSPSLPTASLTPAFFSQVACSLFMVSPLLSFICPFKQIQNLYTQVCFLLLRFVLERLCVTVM
# In short: as §1
# ETV2 = molecular target: T10, ETV2 (Homo sapiens, UniProt O00321 1-342); settings: protein: recombinant; tags: N-terminal GST; dsDNA, one strand shown
# T10 sequence: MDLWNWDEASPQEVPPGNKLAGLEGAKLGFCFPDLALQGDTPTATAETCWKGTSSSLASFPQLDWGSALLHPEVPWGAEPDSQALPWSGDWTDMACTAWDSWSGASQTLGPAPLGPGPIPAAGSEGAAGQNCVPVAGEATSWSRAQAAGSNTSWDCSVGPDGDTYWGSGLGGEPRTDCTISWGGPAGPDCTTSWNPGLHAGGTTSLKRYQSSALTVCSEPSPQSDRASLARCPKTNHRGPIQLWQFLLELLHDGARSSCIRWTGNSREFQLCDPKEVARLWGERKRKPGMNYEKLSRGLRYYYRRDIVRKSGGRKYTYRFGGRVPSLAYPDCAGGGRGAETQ
# In short: as §1
# ELF3 = molecular target: T11, ELF3 (Homo sapiens, UniProt P78545 1-371); settings: protein: recombinant; tags: N-terminal GST; dsDNA, one strand shown
# T11 sequence: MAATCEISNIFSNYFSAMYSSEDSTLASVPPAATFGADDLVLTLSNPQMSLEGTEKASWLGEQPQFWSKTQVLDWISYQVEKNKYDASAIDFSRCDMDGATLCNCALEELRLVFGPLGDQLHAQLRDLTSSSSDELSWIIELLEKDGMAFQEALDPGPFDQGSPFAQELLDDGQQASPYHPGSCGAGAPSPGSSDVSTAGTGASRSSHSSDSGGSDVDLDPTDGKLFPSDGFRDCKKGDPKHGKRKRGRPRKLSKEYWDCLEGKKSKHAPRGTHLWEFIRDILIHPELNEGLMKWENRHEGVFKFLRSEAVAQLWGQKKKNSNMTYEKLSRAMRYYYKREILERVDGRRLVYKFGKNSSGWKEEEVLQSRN
# In short: as §1
# CRX = CRX (Homo sapiens, UniProt O43186 1-299); settings: protein: recombinant; tags: N-terminal GST; dsDNA, one strand shown
# In short: as §1
# ETV1 = ETV1 (Homo sapiens, UniProt P50549 1-477); settings: protein: recombinant; tags: N-terminal GST; dsDNA, one strand shown
# In short: as §1
# Chain of ETV1 (P50549 whole entry): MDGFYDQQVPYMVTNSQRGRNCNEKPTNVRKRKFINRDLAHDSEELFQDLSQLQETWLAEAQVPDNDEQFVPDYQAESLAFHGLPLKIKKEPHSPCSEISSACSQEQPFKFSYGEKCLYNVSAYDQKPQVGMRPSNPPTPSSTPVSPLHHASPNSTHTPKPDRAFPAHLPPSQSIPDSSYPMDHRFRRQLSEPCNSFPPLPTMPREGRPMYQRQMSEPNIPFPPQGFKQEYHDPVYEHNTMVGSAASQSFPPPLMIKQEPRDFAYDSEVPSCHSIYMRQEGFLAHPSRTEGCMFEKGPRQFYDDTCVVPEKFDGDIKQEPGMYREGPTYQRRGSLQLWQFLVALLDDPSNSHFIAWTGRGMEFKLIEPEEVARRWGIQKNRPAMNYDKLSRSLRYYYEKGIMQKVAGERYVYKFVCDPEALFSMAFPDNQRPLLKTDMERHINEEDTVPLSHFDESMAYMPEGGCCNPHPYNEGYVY
# Chain of CRX (O43186 whole entry): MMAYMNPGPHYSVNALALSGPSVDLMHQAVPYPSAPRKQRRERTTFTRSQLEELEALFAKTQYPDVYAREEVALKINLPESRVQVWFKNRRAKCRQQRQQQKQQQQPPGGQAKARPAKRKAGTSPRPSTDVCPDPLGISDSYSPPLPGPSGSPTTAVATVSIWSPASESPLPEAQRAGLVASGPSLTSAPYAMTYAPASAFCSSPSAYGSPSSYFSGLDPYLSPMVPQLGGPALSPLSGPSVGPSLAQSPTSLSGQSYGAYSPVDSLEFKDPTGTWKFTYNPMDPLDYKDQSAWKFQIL
# Chain of ELF1 (P32519 whole entry): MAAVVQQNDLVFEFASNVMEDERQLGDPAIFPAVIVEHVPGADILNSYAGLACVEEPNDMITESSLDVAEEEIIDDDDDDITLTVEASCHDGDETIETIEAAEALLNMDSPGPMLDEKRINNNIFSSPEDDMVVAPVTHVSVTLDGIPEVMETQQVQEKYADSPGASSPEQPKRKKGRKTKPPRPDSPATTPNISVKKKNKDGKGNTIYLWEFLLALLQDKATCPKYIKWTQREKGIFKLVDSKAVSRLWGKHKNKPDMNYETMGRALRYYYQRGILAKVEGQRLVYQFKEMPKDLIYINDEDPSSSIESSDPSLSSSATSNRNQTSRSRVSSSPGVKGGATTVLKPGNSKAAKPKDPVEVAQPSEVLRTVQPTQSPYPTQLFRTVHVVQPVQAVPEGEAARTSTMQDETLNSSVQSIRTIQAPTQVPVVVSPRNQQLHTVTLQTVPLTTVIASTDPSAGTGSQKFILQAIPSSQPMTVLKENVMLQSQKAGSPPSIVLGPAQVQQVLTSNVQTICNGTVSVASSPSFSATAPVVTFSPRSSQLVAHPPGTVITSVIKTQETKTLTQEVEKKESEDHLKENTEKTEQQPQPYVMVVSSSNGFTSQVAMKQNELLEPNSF
# Chain of HSF1 (Q00613 whole entry): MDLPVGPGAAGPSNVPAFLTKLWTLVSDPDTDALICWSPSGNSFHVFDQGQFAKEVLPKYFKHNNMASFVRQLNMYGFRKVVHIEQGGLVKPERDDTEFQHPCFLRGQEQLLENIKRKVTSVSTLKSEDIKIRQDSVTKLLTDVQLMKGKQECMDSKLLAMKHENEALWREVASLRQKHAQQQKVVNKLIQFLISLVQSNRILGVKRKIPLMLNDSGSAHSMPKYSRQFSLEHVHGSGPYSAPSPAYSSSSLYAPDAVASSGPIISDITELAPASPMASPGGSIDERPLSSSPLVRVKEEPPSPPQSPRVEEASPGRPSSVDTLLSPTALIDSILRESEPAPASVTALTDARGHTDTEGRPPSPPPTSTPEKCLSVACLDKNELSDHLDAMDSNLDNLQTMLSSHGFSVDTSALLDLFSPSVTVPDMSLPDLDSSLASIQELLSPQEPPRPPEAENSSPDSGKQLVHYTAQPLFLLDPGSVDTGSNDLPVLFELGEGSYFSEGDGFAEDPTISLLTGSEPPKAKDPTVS
# Chain of ETV5 (P41161 whole entry): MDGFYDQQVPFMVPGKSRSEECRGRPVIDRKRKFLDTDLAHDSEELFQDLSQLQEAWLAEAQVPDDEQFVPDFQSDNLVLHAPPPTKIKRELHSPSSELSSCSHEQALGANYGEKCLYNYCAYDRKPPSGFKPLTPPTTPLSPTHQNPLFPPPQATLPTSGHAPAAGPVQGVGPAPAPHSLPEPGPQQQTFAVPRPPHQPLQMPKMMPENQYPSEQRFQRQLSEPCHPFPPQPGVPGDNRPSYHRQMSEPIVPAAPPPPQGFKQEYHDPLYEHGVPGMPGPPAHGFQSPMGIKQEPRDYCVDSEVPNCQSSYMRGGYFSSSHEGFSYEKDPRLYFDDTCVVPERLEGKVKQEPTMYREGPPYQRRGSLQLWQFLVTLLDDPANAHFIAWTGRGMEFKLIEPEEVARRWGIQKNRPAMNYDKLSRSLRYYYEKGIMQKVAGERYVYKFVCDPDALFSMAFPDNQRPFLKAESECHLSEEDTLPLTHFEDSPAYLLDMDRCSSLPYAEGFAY
# Chain of SPIB (Q01892 whole entry): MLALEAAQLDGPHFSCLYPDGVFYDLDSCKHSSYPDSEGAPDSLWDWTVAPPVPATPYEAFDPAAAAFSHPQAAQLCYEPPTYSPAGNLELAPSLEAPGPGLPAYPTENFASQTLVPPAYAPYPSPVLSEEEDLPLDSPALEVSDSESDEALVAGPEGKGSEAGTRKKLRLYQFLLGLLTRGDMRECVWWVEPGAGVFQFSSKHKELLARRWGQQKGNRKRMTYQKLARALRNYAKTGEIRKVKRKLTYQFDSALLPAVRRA
# Chain of ELF4 (Q99607 whole entry): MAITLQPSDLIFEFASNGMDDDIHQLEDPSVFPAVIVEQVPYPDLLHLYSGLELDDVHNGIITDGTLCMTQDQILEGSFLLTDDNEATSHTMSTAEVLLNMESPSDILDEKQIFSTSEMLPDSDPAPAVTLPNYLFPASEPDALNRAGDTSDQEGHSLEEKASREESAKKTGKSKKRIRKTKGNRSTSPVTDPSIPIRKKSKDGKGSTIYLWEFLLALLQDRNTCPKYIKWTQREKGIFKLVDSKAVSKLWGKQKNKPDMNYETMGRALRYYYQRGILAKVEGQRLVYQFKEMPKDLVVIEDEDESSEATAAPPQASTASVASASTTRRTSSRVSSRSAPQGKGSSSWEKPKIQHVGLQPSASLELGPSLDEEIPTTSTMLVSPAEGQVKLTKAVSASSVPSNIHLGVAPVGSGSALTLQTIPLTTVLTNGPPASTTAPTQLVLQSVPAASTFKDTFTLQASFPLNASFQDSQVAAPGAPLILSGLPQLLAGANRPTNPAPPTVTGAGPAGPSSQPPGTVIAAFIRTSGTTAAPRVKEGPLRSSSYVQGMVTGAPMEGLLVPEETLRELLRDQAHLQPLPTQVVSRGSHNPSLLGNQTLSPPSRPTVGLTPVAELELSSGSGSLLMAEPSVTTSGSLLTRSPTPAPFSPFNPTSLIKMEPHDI
sequence,measurement,setting,value
CCTCCC,binding signal,FLI1,"1.42 fold enrichment (6-mer frequency, TF over GST control)"
same,binding signal,ELK1,"1.43 fold enrichment (6-mer frequency, TF over GST control)"
same,binding signal,GABPA,"1.45 fold enrichment (6-mer frequency, TF over GST control)"
same,binding signal,ERG,"1.47 fold enrichment (6-mer frequency, TF over GST control)"
same,binding signal,ELF1,"1.54 fold enrichment (6-mer frequency, TF over GST control)"
same,binding signal,EHF,"1.57 fold enrichment (6-mer frequency, TF over GST control)"
same,binding signal,SPI1,"1.48 fold enrichment (6-mer frequency, TF over GST control)"
same,binding signal,SPIB,"1.48 fold enrichment (6-mer frequency, TF over GST control)"
same,binding signal,ELK3,"1.45 fold enrichment (6-mer frequency, TF over GST control)"
same,binding signal,FEV,"1.59 fold enrichment (6-mer frequency, TF over GST control)"
same,binding signal,ETV5,"1.55 fold enrichment (6-mer frequency, TF over GST control)"
same,binding signal,HSF1,"1.12 fold enrichment (6-mer frequency, TF over GST control)"
same,binding signal,SPIC,"1.65 fold enrichment (6-mer frequency, TF over GST control)"
same,binding signal,ELF4,"1.66 fold enrichment (6-mer frequency, TF over GST control)"
same,binding signal,ELK4,"1.3 fold enrichment (6-mer frequency, TF over GST control)"
same,binding signal,ETV2,"1.71 fold enrichment (6-mer frequency, TF over GST control)"
same,binding signal,ELF3,"1.36 fold enrichment (6-mer frequency, TF over GST control)"
same,binding signal,CRX,"1.21 fold enrichment (6-mer frequency, TF over GST control)"
same,binding signal,ETV1,"1.36 fold enrichment (6-mer frequency, TF over GST control)"
